Source: PubChem BioAssay
3T3 cytotox: cytotoxic compounds in NIH 3T3 cells; Potency, µM (series often up to 96.7 µM), actives largely listed as inhibitors; AID 1345082; 94,000 compounds, 4.3% hits; NIH 3T3 viability, CellTiter-Glo ATP luminescence, 48-72 h; also: nearly all actives have a fitted effect of over 55% in size
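Cells were seeded at 400 per well, treated with pin-transferred compound, and kept 48 or 72 hr at 37 °C before CellTiter-Glo addition and luminescence imaging of cellular ATP.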
HEK293 tox: HEK 293 cell cytotoxicity; 94,000 compounds, 6.6% hits; Potency, µM (titrated, usually from 115 µM), usual class: inhibitors; AID 1345083; HEK 293 viability, ATP luminescence (CellTiter-Glo), 48-72 h; also: nearly all actives have a fitted effect of over 60% in size
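CellTiter-Glo luminescence (cellular ATP) was read after 48 or 72 hr of compound exposure at 37 degree Celsius. Cells were HEK 293 plated at 250 cells/well.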
hNpr1 antagonist: antagonists of human natriuretic peptide receptor Npr1 | P16066 | HEK293 hNpr1 GloSensor cGMP, ANP-stimulated luminescence | Potency, µM (top dose mostly 46.3 µM), usual class: inhibitors | 76,000 compounds, 1.6% hits | AID 1347048; calls by dose curve; also: nearly all actives have a fitted effect of over 60% in size
Target sequence (P16066 whole entry, looked up): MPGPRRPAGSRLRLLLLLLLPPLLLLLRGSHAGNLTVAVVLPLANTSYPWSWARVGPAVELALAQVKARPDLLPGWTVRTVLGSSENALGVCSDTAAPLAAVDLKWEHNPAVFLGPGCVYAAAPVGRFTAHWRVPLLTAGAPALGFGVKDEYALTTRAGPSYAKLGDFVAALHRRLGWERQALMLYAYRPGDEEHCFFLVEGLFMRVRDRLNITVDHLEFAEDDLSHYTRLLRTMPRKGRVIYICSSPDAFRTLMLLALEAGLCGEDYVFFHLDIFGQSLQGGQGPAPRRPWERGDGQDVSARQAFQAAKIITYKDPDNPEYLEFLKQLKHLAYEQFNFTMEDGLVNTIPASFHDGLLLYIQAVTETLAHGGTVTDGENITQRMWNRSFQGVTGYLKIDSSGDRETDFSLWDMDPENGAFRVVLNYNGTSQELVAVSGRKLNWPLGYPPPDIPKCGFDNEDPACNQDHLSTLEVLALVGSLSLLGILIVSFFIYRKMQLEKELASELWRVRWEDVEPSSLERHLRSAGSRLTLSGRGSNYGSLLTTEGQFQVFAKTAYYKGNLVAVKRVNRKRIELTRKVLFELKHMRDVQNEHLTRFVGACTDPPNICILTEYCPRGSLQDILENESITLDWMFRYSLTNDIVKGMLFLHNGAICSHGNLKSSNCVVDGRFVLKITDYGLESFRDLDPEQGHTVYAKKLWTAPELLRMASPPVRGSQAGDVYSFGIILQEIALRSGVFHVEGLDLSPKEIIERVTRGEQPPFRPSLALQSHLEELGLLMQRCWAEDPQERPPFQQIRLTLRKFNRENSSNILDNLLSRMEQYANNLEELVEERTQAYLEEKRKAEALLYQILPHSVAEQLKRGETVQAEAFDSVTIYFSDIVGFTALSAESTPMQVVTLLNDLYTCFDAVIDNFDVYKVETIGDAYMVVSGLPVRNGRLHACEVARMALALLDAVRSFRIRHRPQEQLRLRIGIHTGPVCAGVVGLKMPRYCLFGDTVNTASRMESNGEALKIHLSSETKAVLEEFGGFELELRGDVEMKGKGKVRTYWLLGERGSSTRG
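HEK293 cells stably expressing human Npr1 and cGMP GloSensor pGS-40F, loaded 2 h with 2% GloSensor reagent, given compound 30 min at room temperature. Luminescence read before and 20 min after 0.1 nM hNppA.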
GPT2 inhibitor: blocks human glutamate pyruvate transaminase 2. 100,000 compounds, 0.25% hits. Recombinant GPT2, coupled pyruvate oxidase/HRP Amplex Red fluorescence. Potency, µM (doses to about 57.7 µM), most hits filed as inhibitors. Q8TD30; also: nearly all actives have a fitted effect of over 60% in size
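GPT2 10ng/uL, a-KG 250uM, L-Ala 2mM, HEPES pH7.5 + 0.0001% Tween; 30 min RT. Then Amplex mix (PO/HRP/ThPP), 30 min RT dark, fluorescence. AOA 50uM used as positive control.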
Luciferase inh: blocks purified firefly luciferase enzyme activity; P08659; purified P. pyralis luciferase, luminescence, biochemical; Potency, µM (series often up to 115 µM), most hits filed as inhibitors; 76,000 compounds, 2.5% hits; also: nearly all actives have a fitted effect of over 65% in size
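Biochemical qHTS: compound (6-point titration) added to 10uM D-luciferin plus 10uM ATP in Tris acetate pH 7.5 buffer with Mg, Tween-20 and BSA, then purified enzyme at 10nM; light output imaged.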
A number is an active result; - = inactive; ? = inconclusive; . = not tested or not shown; [ ] = another dose, or the depositor's remark. In the library only some 10% were active in any assay of this set; here they are far more common. Unless noted, calls follow the shape of the dose curve; as a rule, active = well fitted curve in the direction sought with a large enough effect; inconclusive = small, poorly fitted or top-dose-only effect, or another doubt; inactive = no such curve, though single readings can be large; an effect the other way counts as inactive or inconclusive.

SMILES	3T3 cytotox	HEK293 tox	hNpr1 antagonist	GPT2 inhibitor	Luciferase inh
CCCCc1cc(C[C@@H]2C[C@H](NC(=O)C(C)(C)C)C2(C)C)no1	?	71µM	-	?	?
Cc1cccc(NC(=O)N2CCc3c(C(=O)N(C)Cc4ccco4)cccc32)c1	?	?	-	-	?
COc1ccc(F)cc1-c1ccc(CN2CCCCC2C(=O)NCC(F)F)cc1 (centres undefined)	?	35µM	.	.	.
O=C(Nc1cnc(-c2cccc(Cl)c2)nc1)C1CCCO1 (centres undefined)	-	?	?	-	2.8µM
O=C(Nc1ccc(Cl)cc1Cl)N1CCc2[nH]c3ccc(F)cc3c2C1	?	?	-	?	-
COc1ccccc1Cn1c(-c2ccc(Cl)cc2)nc(C)c(CCO)c1=O	?	32µM	-	-	-
O=C(Cc1cccc(Cl)c1)NC1CCN(C(=O)c2ccc(-c3cncnc3)cc2)CC1	-	-	.	-	.
CN(C)c1cccc(C(=O)NC2CCCN(c3cc(-c4ccc(Cl)cc4)[nH]n3)C2)c1 (centres undefined)	?	?	-	-	?
Cc1cccc(C(=O)NC2CCN(c3cc(-c4cccs4)[nH]n3)C2)c1 (centres undefined)	?	?	-	?	-
COc1ccc(CN2CCC3(CC2)C(=O)NCN3Cc2ccc(Cl)cc2)cc1	?	40µM	-	-	-
Oc1cccc(-c2cc(-c3cccnc3)c3cncn3c2)c1	25µM	56µM	-	-	?
O=C1NC2(CCN(CC3CCCCC3)C2)Oc2ccccc21 (centres undefined)	?	63µM	-	-	-
COCc1ccc2c(c1)c(OC(C)(C)C(=O)NCc1cnccn1)nn2Cc1ccccc1	40µM	?	-	-	-
O=C1NC(=NC2CCCCC2)C2(CCN(Cc3ccc(F)cc3)CC2)N1c1cc(F)cc(F)c1	-	?	.	?	.
CCOC(=O)C1(Cc2cccc(OC)c2)CCCN(C(=O)CCn2ccnc2C)C1 (centres undefined)	-	-	-	?	-
CN(Cc1cncs1)C1CCCc2ccccc21 (centres undefined)	?	?	-	-	-
COC(=O)[C@H](Cc1ccc(OC)cc1)NC(=O)[C@H]1CN(S(=O)(=O)c2ccccc2)CCN1C(=O)NC1CCCCC1	-	?	-	-	-
CC1=C[C@@H](CN2CCN(c3ccccn3)CC2)[C@H](C(C)C)C[C@H]1Cc1nnc(-c2ccccc2)o1	?	40µM	-	?	-
Cc1cc(C)c(CNC(=O)c2cc(-c3ccccc3)cc3c2OCCN3C)c(=O)[nH]1	?	?	-	-	-
Cc1cc(C)cc(NC(=O)c2ccc3c(c2)N(C)C2CCCN2C3=O)c1 (centres undefined)	-	70.8µM	-	-	-
Oc1ccc(-c2nc(C3CC3)nc3c2CN(CC2CCCCC2)CC3)cc1	?	79µM	-	-	-
CC(=O)Nc1cccc(-c2ccc3c(n2)c(=O)ncn3Cc2ccccc2)c1	?	-	-	-	-
CSc1ccc(-c2cccc(CN3CCC(N[S+](=O)([O-])CCC(F)(F)F)CC3)c2)cc1	?	-	.	.	.
COc1ccc(C2(C(=O)N3CC(c4noc(COc5ccc(F)cc5)n4)C3)CC2)cc1	?	?	.	-	.
CNC(=O)c1cc(C2CC2)nc2c1c(C1CCCN1C(=O)c1ccc(C)cc1)nn2C (centres undefined)	-	-	.	.	.
COCCN1C(=O)[C@@H]2C[C@@H](CN2Cc2ccc(OC(F)(F)F)cc2)Oc2ccccc21	?	?	-	-	-
Cc1ccc(C2Cn3nnc(C(=O)N4CCC(C(=O)NCc5cccc(Cl)c5)CC4)c3CO2)cc1 (centres undefined)	-	-	-	-	22.4µM
O=C(Nc1ccccn1)[C@@H]1C[C@@H](c2ccc(F)cc2)N([S+](=O)([O-])c2ccccc2)C1	?	?	-	-	-
Nc1cccc(-c2ccc(N3CCOCC3)nn2)c1	?	?	?	-	3.16µM
COCCn1c(C)cnc1CC1CCCN(Cc2cccc(F)c2)C1 (centres undefined)	-	-	-	?	-
